Source: PubChem BioAssay (NCATS)
Inconclusive results are not listed. Activity calls are given as the source filed them. The call rests on the fitted dose curve; in most records, active means well fitted curve in the direction sought with a large enough effect; inconclusive means small, poorly fitted or top-dose-only effect, or another doubt; inactive means no such curve, though single readings can be large; an effect the other way counts as inactive or inconclusive. Where a SMILES comes first, the peptide text is derived from it. [ ]: non-standard residue; d: D form. ξ: configuration not given here. ξPhe(βξ-Me) = CC(c1ccccc1)C(N)C(=O)O; 2Abz = Nc1ccccc1C(=O)O; GABA = NCCCC(=O)O

How the values were obtained:
[1] = target: Glutathione peroxidase 1 (Homo sapiens) (UniProt P07203); experiment: Primary qHTS Assay for Inhibitors of Recombinant Selenoprotein Glutathione Peroxidase 1 (GPX1) (AID 1845191); further: nearly all actives have a fitted effect of over 65% in size
Glutathione peroxidase 1 (Homo sapiens), sequence (P07203 whole entry, looked up): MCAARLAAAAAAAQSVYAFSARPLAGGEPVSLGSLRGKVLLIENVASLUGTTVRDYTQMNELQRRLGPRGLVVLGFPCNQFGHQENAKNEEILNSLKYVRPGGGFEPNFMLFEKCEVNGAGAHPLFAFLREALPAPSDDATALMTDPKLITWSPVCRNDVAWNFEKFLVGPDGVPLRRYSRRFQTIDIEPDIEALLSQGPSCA
Summary of the method: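 GR-coupled readout: NADPH consumption tracked by fluorescence, ex 340/em 450 nm, at t=0 and after 15 min at RT. Final mix 10 nM GPX1, 1 mM GSH, 0.5 mM CHP, 0.5 mM NADPH, 100 nM GR, 0.01% BSA, following 30 min enzyme–compound preincubation.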

[2] = target: Phospholipid hydroperoxide glutathione peroxidase GPX4 (Homo sapiens) (UniProt P36969); experiment: Primary qHTS Assay for Inhibitors of Recombinant Selenoprotein Glutathione Peroxidase 4 (GPX4) (AID 1845192); further: nearly all actives have a fitted effect of over 65% in size; further: potency means the concentration at half of the fitted maximal effect
Phospholipid hydroperoxide glutathione peroxidase GPX4 (Homo sapiens), sequence (P36969 whole entry, looked up): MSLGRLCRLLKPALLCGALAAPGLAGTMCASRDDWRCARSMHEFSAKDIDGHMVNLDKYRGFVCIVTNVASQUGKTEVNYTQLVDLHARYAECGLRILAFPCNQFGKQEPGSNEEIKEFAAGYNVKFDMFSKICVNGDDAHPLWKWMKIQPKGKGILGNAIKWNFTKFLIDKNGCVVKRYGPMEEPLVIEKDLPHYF
Summary of the method: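 Steps: GPX4 plus compound, 30 min RT; add GR/GSH/NADPH master mix; start with cumene hydroperoxide; read 340/450 nm fluorescence at 0 and 15 min. Finals were 200 nM GPX4, 1 mM GSH, 0.5 mM CHP, 0.5 mM NADPH, 100 nM GR.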

[3] = target: Luciferin 4-monooxygenase (Photinus pyralis) (UniProt P08659); experiment: Primary firefly luciferase (FLuc) qHTS assay for identification of artifact compounds. (AID 1845220); further: nearly all actives have a fitted effect of over 60% in size
Summary of the method: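 D-luciferin and ATP (10 uM each, final) in Tris acetate buffer pH 7.6 were incubated with compounds for 15 min at room temperature. The reaction was started with 10 nM Photinus pyralis luciferase and luminescence read after 5 min. Percent inhibition was fitted to a 4-parameter Hill equation.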

[4] = system: Nanoluciferase (engineered Oplophorus gracilirostris luciferase); experiment: Primary Nanoluciferase (NLuc) qHTS assay for identification of artifact compounds. (AID 1845222); further: series mostly up to about 54 µM
Summary of the method: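 Diluted conditioned medium from NLuc-expressing S16 cells treated with compounds for 15 min at room temperature, then Nano-Glo substrate added; luminescence read after 5 min. Percent inhibition versus no-enzyme and DMSO controls fitted to 4-parameter Hill equation.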

[5] = Primary fluorescence-based thiol-reactive (MSTI) qHTS assay for identification of artifact compounds. (AID 1845221); further: nearly all actives have a fitted effect of over 65% in size; further: potency means the concentration at half of the fitted maximal effect
Summary of the method: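 One-hour, room-temperature, dark incubation of compound with 4 uM MSTI in PBS (pH 7.4, 2% DMSO) precedes a fluorescence read at 525 nm excitation, 598 nm emission; Hill-equation fitting yields concentration-response values.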

Measured: Potency

CCC(C)C1NC(=O)C2CCCN2C(=O)C(C(C)C)NC(=O)c2ccccc2NC(=O)C(Cc2ccc(O)cc2)NC(=O)C(C)NC(=O)C(C(C)O)NC1=O (stereo not drawn) (cyclo([2Abz]VPITAY); configuration not given here)
not listed: [5]
inactive: all other assays above

CC(C)CC(=O)OC[C@H]1O[C@@](COC(=O)CC(C)C)(O[C@H]2O[C@H](CO)[C@@H](O)[C@H](O)[C@H]2OC(=O)CC(C)C)[C@@H](OC(=O)CC(C)C)[C@@H]1O
not listed: [5]
inactive: all other assays above

CC(C)c1cc2c(c(O)c1O[C@@H]1O[C@H](CO)[C@@H](O)[C@H](O)[C@H]1O)CC1(O)CCC(O)C(C)(C)C1CC2 (stereo partly drawn)
not listed: [5]
inactive: all other assays above

CC12CCC3C(C)(C)C(O)CCC3(C)C1Cc1c(oc(C(=O)O)cc1=O)O2 (stereo not drawn)
not listed: [5]
inactive: all other assays above

C/C=C1/[C@H](O[C@@H]2O[C@H](CO)[C@@H](O)[C@H](O)[C@H]2O)OC=C(C(=O)OC)[C@H]1CC(=O)O[C@@H]1O[C@H](CO)[C@@H](O)[C@H](O)[C@H]1O
not listed: [5]
inactive: all other assays above

OC[C@H]1O[C@@H](OC(CCCCc2ccc(O)cc2)CCc2ccc(O)cc2)[C@H](O[C@@H]2OC[C@](O)(CO)[C@H]2O)[C@@H](O)[C@@H]1O (stereo partly drawn)
not listed: [5]
inactive: all other assays above

O=C(O)c1n[nH]c2c1C[C@H]1C[C@@H]21
not listed: [5]
inactive: all other assays above

O=c1c2cccnc2n(-c2cccc([N+](=O)[O-])c2)c(=O)n1Cc1ccncc1
not listed: [5]
inactive: all other assays above

CC(=O)O[C@H]1[C@H](C)[C@@H](O)[C@H]2[C@@H]1C=C(C(=O)O)[C@H]1C[C@@H]3[C@H]([C@H]21)[C@H]1C(=O)O[C@@H]2CC[C@@]3(C)O[C@]1(O)[C@@H]2C
not listed: [5]
inactive: all other assays above

O=C1NCc2nc3ccccc3c(=O)n2C1Cc1c[nH]c2ccccc12 (stereo not drawn)
not listed: [5]
inactive: all other assays above

CC(C)CC1NC(=O)C(C(C)c2ccccc2)NC(=O)C(C(C)C)NC(=O)C(C)NC(=O)CCCNC(=O)C(Cc2c[nH]c3ccccc23)NC(=O)C(C)NC1=O (stereo not drawn) (cyclo([GABA]AV[ξPhe(βξ-Me)]LAW); configuration not given here)
not listed: [5]
inactive: all other assays above

O=C(c1ccc(NS(=O)(=O)c2cccc3cccnc23)cc1)N1CCN(CC2CC2)CC1
not listed: [5]
inactive: all other assays above

CCOC(=O)N1CCC(NCCNC(=O)c2ccccc2C)CC1
not listed: [5]
inactive: all other assays above

COc1cc(C/C(=C/NC(C)=O)N(CC(=O)Cc2ccccc2)C(C)=O)cc2c1OCO2
not listed: [5]
inactive: all other assays above

C=C1[C@@H]2CC[C@@]3(C)[C@H](c4ccoc4)OC(=O)C[C@]13O[C@H]1CC(=O)C(C)(C)[C@H](CC(=O)OC)[C@]12C
not listed: [5]
inactive: all other assays above

COc1ccccc1-n1c(SCC(=O)Nc2nc3ccc(C)cc3s2)nc2c(c1=O)SCC2
not listed: [5]
inactive: all other assays above

Cc1c(CN(C)C(=O)/C=C/c2cnc3c(c2)CCC(=O)N3)oc2ccccc12
not listed: [5]
inactive: all other assays above

COc1cc(/C=C/C(=O)OC2CC(OC(C)=O)C(OC(C)=O)C3C2CCC2C(=O)OC(c4ccoc4)CC23C)ccc1O[C@@H]1O[C@H](CO)[C@@H](O)[C@H](O)[C@H]1O (stereo partly drawn)
not listed: [3]
inactive: all other assays above

C=C1C(=O)OC2/C=C(\C)CC/C=C(\C(=O)O)CC/C=C(\C)CCC12 (stereo not drawn)
not listed: [3]
inactive: all other assays above

OC[C@H]1O[C@@H](Oc2cc(O)cc(-c3cc4ccc(O)cc4o3)c2)[C@H](O)[C@@H](O)[C@@H]1O
inactive: [1] | [4]
active: [2] 8.81 µM | [5] 5.19 µM

O=C(/C=C/c1ccc(O)cc1)OC[C@H]1O[C@@H](OC(=O)/C=C/c2ccccc2)[C@H](O)[C@@H](O)[C@@H]1O
inactive: [1] | [2] | [4]
active: [5] 11.6 µM

C=C1CCC2C(OC(=O)C2(O)COC(C)=O)C2C(=C)C(O)CC12 (stereo not drawn)
active: [5] 7.36 µM
inactive: [1] | [2] | [4]
